PubChem BioAssay AID720541 (National Center for Advancing Translational Sciences (NCATS), 2013)
Out of some 1,300 compounds screened, about 420 (32%) were called active. Not shown: some 32% with an inconclusive outcome. Calls follow the shape of the dose curve; as a rule, active = well fitted inhibition curve with a large enough effect; inconclusive = small, poorly fitted or top-dose-only effect; inactive = no such curve, though single readings can be large or run the other way. Some of the results follow.

Each molecule was assayed against C-terminal-binding protein 1 (Homo sapiens) (UniProt Q13363) (assay: qHTS for Inhibitors of the Phosphatase Activity of Eya2: Carboxyl-terminal binding protein (CtBP) Counterscreen for Cherry-picked Compounds). Conditions: purified protein-protein binding, AlphaScreen, 3 h; series mostly up to 46.1 µM; activity change, negative = inhibition: at the top concentration.
Method in brief: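 AlphaScreen using 25 nM GST-E1A with 25 nM CtBP-6xHIS; compounds at 2.5 nM–46 uM final, 2 h at room temperature, then donor/acceptor beads (20 ug/mL) for 1 h in the dark. Signal normalized to E1A peptide inhibitor (maximum inhibition) and DMSO.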
% is scaled to controls: 0 for no effect and ±100 for the full control effect; potency is read from the fitted curve at half-maximal effect.
Also: nearly all actives have a fitted effect of over 65% in size.

SMILES	Potency	activity change, negative = inhibition
Cc1c(C(=O)O)c(O)cc2c1C(=O)c1c(O)c([C@H]3O[C@H](CO)[C@@H](O)[C@H](O)[C@H]3O)c(O)c(O)c1C2=O	19 µM (active)	–
O=c1[nH]c(/C=C\c2ccc(O)cc2)nc(O)c1[N+](=O)[O-]	–	-9.35% (inactive)
COc1cc2c(cc1OC)-c1cc(Nc3ccc(C)cc3)nc(=O)n1CC2	4.26 µM (active)	–
Brc1ccc(CSc2ccc3nnc(-c4ccccn4)n3n2)cc1	13.5 µM (active)	–
Cn1nc(C(=O)Nc2nc3ccccc3[nH]2)c2ccccc2c1=O	10.7 µM (active)	–
O=C(CSc1ccc2nnc(-c3ccccn3)n2n1)Nc1ccccc1F	7.57 µM (active)	–
N#Cc1c(N)n(-c2cccc(C(=O)O)c2)c2nc3ccccc3nc12	10.7 µM (active)	–
Oc1ccc(-c2nc3c4c(ncn3n2)-c2ccccc2CC42CCCC2)cc1	–	-5.04% (inactive)
Cc1ccccc1Nc1c(-c2ccccn2)nc2ccccn12	2.69 µM (active)	–
COc1ccc(Oc2nc(-c3ccccn3)ncc2OC)cc1	10.7 µM (active)	–
O=C(O)c1ccccc1NC(c1ccccc1)c1ccc2cccnc2c1O (stereo not drawn)	1.9 µM (active)	–
COCc1cc(O)c(O)c(O)c1-c1c(COC)cc(O)c(O)c1O	–	37.1% (inactive)
O=C(Nc1ccccc1)c1ccc2nc(-c3ccco3)c(-c3ccco3)nc2c1	13.5 µM (active)	–
O=C(/C=C/c1ccco1)Oc1cccc2cccnc12	4.26 µM (active)	–
CN(C)c1ccc(C(=C2C=CC(=[N+](C)C)C=C2)c2c(O)c(S(=O)(=O)[O-])cc3cc(S(=O)(=O)O)ccc23)cc1	9.53 µM (active)	–
CCCC(=O)NC(c1ccc(OC)c(OC)c1)c1cc(Cl)c2cccnc2c1O (stereo not drawn)	1.69 µM (active)	–
O=C1c2cccc(Sc3ccccc3)c2C(=O)c2c(Sc3ccccc3)cccc21	3.79 µM (active)	–
C/C=C/c1ccc(OCCSc2nc(C)cc(=O)[nH]2)c(OC)c1	10.7 µM (active)	–
NC(=O)C1CCN(CC(=O)Nc2ccc3c(c2)OCO3)CC1	–	56.5% (inactive)
CC(NC(=O)c1cc2c(s1)CS(=O)(=O)C2)c1ccccc1 (stereo not drawn)	–	1.67% (inactive)
O=C(NN1C(=O)/C(=C\c2ccc(O)c([N+](=O)[O-])c2)SC1=S)c1ccccc1Cl	12 µM (active)	–
O=C(Oc1ccc(Cl)c2cccnc12)C12CC3CC(CC(C3)C1)C2	–	19.6% (inactive)
COc1ccc(C(=O)CC(=O)Nc2ccc([N+](=O)[O-])cc2)cc1	–	-3.78% (inactive)
COc1cc2c(cc1N)-c1ccc(N)cc1C2=O	16.9 µM (active)	–
C[N+](C)(CCCCCI)c1ccc(/C=C/c2nc3ccccc3s2)cc1	12 µM (active)	–

SMILES	Potency	activity change, negative = inhibition
Cc1cc2nc(/N=C(\N)NC(=O)N3c4ccccc4Sc4ccccc43)nc(C)c2cc1C	–	-24.2% (inactive)
CCCc1nc(N2CCN(C)CC2)c2sc(=S)n(-c3ccccc3)c2n1	–	-5.86% (inactive)
Cc1cc(C)n2nc(C(=O)NC3CCCc4ccccc43)nc2n1 (stereo not drawn)	–	-1.35% (inactive)
Cc1nc(NC(=O)CSc2nnc(-c3ccccc3)c(-c3ccccc3)n2)c(Cl)cc1Cl	–	-28% (inactive)
CCCCC(=O)NC(c1ccco1)c1cc(Cl)c2cccnc2c1O (stereo not drawn)	4.78 µM (active)	–
CC(=O)Oc1cccc(C(=O)Nc2cccc(C(=O)Nc3ccccc3C(=O)O)c2)c1	8.49 µM (active)	–
COc1ccccc1N1CCN(/N=C/C=C\c2ccccc2[N+](=O)[O-])CC1	15.1 µM (active)	–
O=C(/C=C/c1ccccc1)Oc1cccc2cccnc12	2.39 µM (active)	–
COc1ccc(-n2c(CN3CCN(c4ccccc4OC)CC3)nc3ccc([N+](=O)[O-])cc3c2=O)c(OC)c1	–	-17% (inactive)
C[C@@H](NC(=O)c1nc[nH]c1C(=O)N[C@@H](Cc1ccccc1)C(=O)OC(C)(C)C)c1ccccc1	–	-2.64% (inactive)
COc1ccc(CC(=O)Nc2cccc(Cl)c2C)cc1S(=O)(=O)N1CCOCC1	–	-0.0315% (inactive)
COc1cc(NC(=O)c2ccc(S(=O)(=O)N(C)c3ccccc3)cc2)cc(OC)c1	–	-17% (inactive)
COc1cc(NC(=O)c2cccs2)c(OC)cc1NC(=O)Nc1ccc(F)cc1	–	-7.75% (inactive)
Cc1c(C(=O)/C=C/N(C)C)nnn1-c1ccc(Cl)cc1Cl	–	3.68% (inactive)
Cc1cc(C)cc(C(=O)NC(=S)Nc2ccc3c(c2)OCCO3)c1	–	-1.79% (inactive)
O=C(O)CCN1C(=O)/C(=C/c2ccc(-c3nc4ccccc4s3)o2)SC1=S	3.01 µM (active)	–
COc1ccccc1Nc1nc(-c2ccc3c(c2)NC(=O)CO3)cs1	–	7.27% (inactive)
O=C(O)c1ccc(N/N=C/c2cc3cc4c(cc3nc2Cl)OCCO4)cc1	–	-22% (inactive)
Nc1nc2cc3ccccc3cc2[nH]c1=O	–	-9.19% (inactive)
Cn1c(-c2cc(Cl)ccc2O)nc2c1c(=O)[nH]c(=O)n2Cc1ccccc1	–	7.81% (inactive)
Cc1cc(C)cc(COc2ccc3c(C)c(CC(=O)O)c(=O)oc3c2C)c1	–	-27.5% (inactive)
O=[N+]([O-])c1ccccc1/C=C\C=N\N1CCN(c2ccccc2)CC1	–	-82.1% (inactive)
CCc1nc2ccc(C(=O)NCCOc3ccc(OC)cc3)cn2c1N(CCC(C)C)CCN(C)C	–	-15% (inactive)
CCNC(=O)/C(C#N)=C/c1c(N2CCN(c3ccccc3)CC2)nc2c(C)cccn2c1=O	12 µM (active)	–
COc1ccc(C(=O)OCC(=O)Nc2ccc(N3CCOCC3)cc2)cc1	–	7.02% (inactive)

SMILES	Potency	activity change, negative = inhibition
CN(C)c1ccc(N=c2sc3ccccc3n2C)cc1	7.57 µM (active)	–
Brc1ccc(CSc2ccc3nnc(-c4cccnc4)n3n2)cc1	–	-31.1% (inactive)
CCn1nc(C(=O)Nc2nc(-c3ccccn3)cs2)c2ccccc2c1=O	3.79 µM (active)	–
O=C(NC1=C(Nc2ccc(F)cc2)C(=O)c2ccccc2C1=O)c1ccc(Cl)cc1	–	-23.9% (inactive)
Cc1cc2oc(C(=O)N(Cc3ccc(N(C)C)cc3)CC3CCCO3)c(C)c2cc1C (stereo not drawn)	–	-65.1% (inactive)
CCOC(=O)Cc1nnc(NC(=O)CSc2nnc3c(n2)[nH]c2ccccc23)s1	15.1 µM (active)	–
Cc1cccc(NC(=S)N(CCN2CCOCC2)Cc2cc3cc4c(cc3[nH]c2=O)OCCO4)c1	–	10.2% (inactive)
CCc1ccc2nc3nc(C)cc(C)c3c(N)c2c1	10.7 µM (active)	–
CN(C)c1ccc(C(=C2C=CC(=[N+](C)C)C=C2)c2ccc(N(C)C)cc2)cc1	3.79 µM (active)	–
O=C(CSc1ccc2c(c1)OCCO2)Nc1ccc2c(c1)OCO2	–	-19.6% (inactive)
CN1CCN(C(c2ccccn2)c2cc(Cl)c3cccnc3c2O)CC1 (stereo not drawn)	1.51 µM (active)	–
COC(=O)c1cc2c(ccc3ccccc32)oc1=O	12 µM (active)	–
O=C(Cn1ccc(=O)[nH]c1=O)Nc1nccs1	–	2.11% (inactive)
CC1CCCCC1Nc1nc2ccc(Cl)cc2n2cnnc12 (stereo not drawn)	–	-14.8% (inactive)
O=C(/C=C/c1ccccc1)Oc1ccc(C(=S)N2CCOCC2)cc1	0.239 µM (active)	–
Cc1cc(C(=O)COC(=O)c2cccnc2Cl)c(C)n1-c1c(C)n(C)n(-c2ccccc2)c1=O	–	-0.409% (inactive)
NC(=O)c1c(NC(=O)c2cnccn2)sc2c1CCCC2	0.301 µM (active)	–
Cc1nnc2sc(SCC(=O)Nc3ccc(Br)cc3)nn2c1=O	2.13 µM (active)	–
Nc1c(N=Nc2ccc([N+](=O)[O-])cc2)c(S(=O)(=O)O)cc2cc(S(=O)(=O)O)c(/C=C/c3ccccc3)c(O)c12	7.57 µM (active)	–
CC(=O)Nc1ccc(OC(=O)c2cc3cc(Br)ccc3oc2=O)cc1	6.75 µM (active)	–
Nc1[nH]nc2ncc3cc4ccccc4nc3c12	10.7 µM (active)	–
O=C(NCc1ccccc1)c1ccc2nc(-c3ccco3)c(-c3ccco3)nc2c1	16.9 µM (active)	–
COc1ccc(CNC(=O)c2sc(=O)n(Cc3cc(Cl)ccc3OC)c2C)cc1	–	-17.4% (inactive)
S=C(NCCCc1cnc[nH]1)NCCCN(Cc1ccc(Cl)cc1)c1ccc(-c2ccccc2)cn1	15.1 µM (active)	–
Cc1cc(/C=N/NC(=O)c2ccccn2)c(C)n1-c1cccc([N+](=O)[O-])c1	15.1 µM (active)	–

SMILES	Potency	activity change, negative = inhibition
CCN(Cc1cccc(S(=O)(=O)O)c1)c1ccc(C(=C2C=CC(=[N+](CC)Cc3cccc(S(=O)(=O)O)c3)C=C2)c2ccc(O)cc2S(=O)(=O)O)cc1	12 µM (active)	–
COc1ccc(S(=O)(=O)N2CCN(C(=O)c3cc4c(s3)CCC4)CC2)cc1	–	-5.73% (inactive)
O=S(=O)(Nc1nccs1)c1ccc(NCc2cc(Br)cc(Br)c2O)cc1	1.9 µM (active)	–
CN(C)c1ccc2c(c1)C(=NO)c1ccccc1-2	16.9 µM (active)	–
CCOc1cc(/C=C2/NC(=O)NC2=O)cc(Br)c1OCc1ccc(C(=O)O)cc1	–	-28.6% (inactive)
Cc1cccc(N2CCN(C(=O)C3COc4ccccc4O3)CC2)c1C (stereo not drawn)	–	1.89% (inactive)
O=c1cc(CSc2ccc(Cl)cc2)nc(-c2ccccn2)[nH]1	2.13 µM (active)	–
COc1ccc(C2c3[nH]c4ccccc4c3C[C@H]3C(=O)N(C4CCN(Cc5ccccc5)CC4)CC(=O)N23)cc1OC (stereo partly drawn)	–	-26.4% (inactive)
COc1ccc(OC)c(/C=C2\SC(=S)N(NS(=O)(=O)c3ccccc3)C2=O)c1	–	-14.7% (inactive)
O=C(Cc1cccs1)Nc1ccc2c(c1)C(=O)OC2	–	3.68% (inactive)
O=C(Nc1ncc(Cc2ccccc2Cl)s1)c1ccc(-c2cccc([N+](=O)[O-])c2)o1	–	-12.9% (inactive)
CCOC(=O)Cc1nnc(NC(=O)CSc2nnc3c4ccccc4n(C)c3n2)s1	15.1 µM (active)	–
O=C(C[n+]1ccccc1)c1ccc(O)c(O)c1	–	-8.91% (inactive)
Cc1ccc(CNC(=O)C2CCN(S(=O)(=O)c3ccc4nc5c(c(C(=O)O)c4c3)CC(C)CC5)CC2)cc1 (stereo not drawn)	10.7 µM (active)	–
O=C(C1=C[C@H](c2ccccc2)C[C@H](OCc2ccc(CO)cc2)O1)N1CCN(Cc2ccccc2)CC1	–	-14% (inactive)
Cc1cnc(C(=O)Nc2ccccc2-c2ccc(C)o2)cn1	–	-9.79% (inactive)
CCOC(=O)c1c(NC(=O)/C=C/C(=O)O)sc(C)c1-c1ccc(Cl)cc1	–	-19.5% (inactive)
Cc1sc(NC(=O)C2=COCCO2)c(C(N)=O)c1C	–	-82.8% (inactive)
COc1ccc2oc(C(=O)Nc3cccc(S(=O)(=O)N4CCOCC4)c3)c(C)c2c1	–	2.02% (inactive)
CCOC(=O)N1CCC(NC(=O)c2cc3c(-c4ccccc4F)nn(C)c3s2)CC1	–	6.05% (inactive)
C/C(=C1/C=Nc2ccccc21)c1ccc(N(C)C)cc1	16.9 µM (active)	–
Cn1nnnc1SCC(=O)Nc1ccc2c(c1)OCO2	–	7.08% (inactive)
O=c1[nH]c(=O)n(C2C[C@H](O)[C@@H](CO)O2)cc1C(F)(F)F (stereo partly drawn)	–	-7.49% (inactive)
